Source: PubChem BioAssay (National Center for Advancing Translational Sciences (NCATS))
Pf growth 96h: Primary qHTS for delayed death inhibitors of the malarial parasite plastid, 96 hour incubation. P. falciparum luciferase reporter growth, 96 h. Potency, µM (titrated, usually from 28.7 µM), for inactives: at the top dose activity change, negative = inhibition, usual class: inhibitors. hit rate 6.9% among 320,000; also: potency is read from the fitted curve at half-maximal effect; % is scaled to controls: 0 for no effect and ±100 for the full control effect
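Parasite growth measured via integrated firefly luciferase reporter in P. falciparum. Infected erythrocytes at 2% hematocrit, 0.05% parasitemia final were treated 96 hours at 37 C under 5% CO2, and luminescence was read.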
HCV inhibitor: qHTS Assay for Inhibitors of Hepatitis C Virus (HCV) | Huh7.5.1 HCVcc-Cre infection, luciferase reporter, 44 h | Potency, µM (highest dose often 41.8 µM), without a hit: top-dose activity change, negative = inhibition, hits mostly inhibitors | hit rate 3.4% among 340,000; also: potency is read from the fitted curve at half-maximal effect; % is scaled to controls: 0 for no effect and ±100 for the full control effect
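Seed cells (1,000/well) for 4 h; treat with compound and infect with HCVcc-Cre, moi about 0.5. Incubate 44 h, then detect luciferase activity.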
Pf growth 48h: Primary qHTS for delayed death inhibitors of the malarial parasite plastid, 48 hour incubation | hit rate 5.9% among 310,000 | Potency, µM (top dose mostly 28.7 µM), without a hit: top-dose activity change, negative = inhibition, actives largely listed as inhibitors | P. falciparum luciferase growth in erythrocytes, 48 h; also: potency is read from the fitted curve at half-maximal effect; % is scaled to controls: 0 for no effect and ±100 for the full control effect
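Growth was read as firefly luciferase luminescence after a 48 h, 37 C, 5% CO2 exposure of compounds to reporter-bearing P. falciparum cultures (0.1% parasitemia, 2% hematocrit final) in Albumax-supplemented RPMI 1640.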
HCMV antiviral: qHTS Assay for inhibitors of the human cytomegalovirus (HCMV) | HFF cells, HCMV-luciferase reporter, 72 h; stronger effect = lower value | activity change, negative = inhibition, % at 57.5 µM | AID 1259415, 2018 | hit rate 4.5% among 410,000; in the data active = activity change below about -60%; inconclusive = no clear call, values can overlap the other calls; inactive = above about -39%; also: % is scaled to controls: 0 for no effect and ±100 for the full control effect
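Inhibition of viral replication was scored as loss of reporter luminescence in HFFs infected with HCMV-luciferase (MOI 1 PFU/cell) for 72 h; compounds tested at 2 doses, normalized to buffer and Salinomycin controls.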
CHX counter: Cycloheximide Counterscreen for Small Molecule Inhibitors of Shiga Toxin; hit rate 12% among 300,000; max response, %; cell reporter, cycloheximide protein synthesis inhibition counterscreen; AID 2314, 2010; in the data active = max response mostly above about 13%, no sharp cut-off; inactive = mostly below about 14%; also: read at 38.3 µM for the half of the compounds with a filed dose; 0% is about no effect
Shiga inhibitor: A qHTS for Small Molecule Inhibitors of Shiga Toxin. Vero cells, Shiga toxin protein synthesis inhibition reporter. inhibition, % at 38.7 µM. hit rate 9.2% among 290,000. AID 2315, 2010; in the data active = inhibition mostly above about 28%, no sharp cut-off; inactive = mostly below about 43%; also: 0% is about no effect
Numbers without * were called inactive; i = inactive; ? = inconclusive; nt = no result given; ! = a repeat was not active. Rows were chosen to be rich in hits. Some 21% of all compounds tested hit in one or more screens of this group. Unless noted, calls follow the shape of the dose curve; as a rule, active = well fitted inhibition curve with a large enough effect; inconclusive = small, poorly fitted or top-dose-only effect, or another doubt; inactive = no such curve, though single readings can be large or run the other way.

SMILES	Pf growth 96h	HCV inhibitor	Pf growth 48h	HCMV antiviral	CHX counter	Shiga inhibitor
COC(=O)c1ccc(NC(=O)Nc2ccccc2F)cc1	?	?	94%	47	40*	115*
CC(C)(C)OC(=O)N1CCCN(C(=O)Nc2ccc(C(F)(F)F)cc2)CC1	?	-2%	?	8	2	19
Cc1ccccc1CC(=O)Nc1ccc2c(c1)c(=O)n(C)n2-c1cccs1	nt	nt	nt	0	nt	nt
CCc1nc(Sc2nc(C)cc(C)n2)c2oc3ccccc3c2n1	?	?	?	-86*	-1	-16
Cc1ccc(S(=O)(=O)CC(=O)Nc2sc3c(c2C#N)CCCC3)cc1	nt	nt	nt	0	nt	nt
Cc1cccc(-c2nc(CN3CCCC(C(=O)NC4CCCCC4)C3)c(C)o2)c1 (stereo unspecified)	27%	32µM*	?	-21	2	-12
Cc1ccc(S(=O)(=O)Nc2cc3c4c(c2)C(C)C(=O)N4CCC3)cc1 (stereo unspecified)	?	6%	10µM*	-10	nt	nt
Cc1ccc2nc(NC(=O)C3CC(=O)N(Cc4ccco4)C3)sc2c1 (stereo unspecified)	32%	4%	?	-7	19*	25
CCOC(=O)c1[nH]c2ccc(C)cc2c1NC(=O)CN1CCCCC1	35%	?	?	21	-2	-5
O=C1c2ccccc2C2=Nc3ccccc3SC(c3cccc(F)c3)C12 (stereo unspecified)	?	?	0.59µM*	-23	-2	-6
CC(=O)Nc1ccc(S(=O)(=O)Oc2cccc(N3C(=O)C4CCCCC4C3=O)c2)cc1 (stereo unspecified)	89%	22%	13µM*	-12	2	-11
O=C(NC1CC1)c1nc(Cn2cc([N+](=O)[O-])cn2)no1	-20%	2%	13%	2	-8	2
COc1ccc(Cn2c(CCC(=O)N3CCN(c4ccccn4)CC3)nc3ncccc3c2=O)cc1	?	13%	12µM*	-8	5	32
N#CC1=C(N)C(C#N)(C#N)C(c2cccnc2)C2CN(C(=O)OCc3ccccc3)CC=C12 (stereo unspecified)	9.3µM*	-29%	?	-8	-2	-4
COC(=O)c1ccc(OC(=O)N2CCOCC2)cc1	3%	5%	41%	56	-2	nt
Cc1ccc(C(O)P(=O)(OCCC(C)C)c2ccc(N(C)C)cc2)cc1 (stereo unspecified)	?	-9%	12µM*	nt	-7	-8
CCOc1ccc(C(=O)NCC(=O)Nc2ccncc2)cc1OCC	30%	10%	16%	-5	nt	nt
CCOC(=O)N1CCN(Cc2nc3cc(NC(=O)c4ccco4)ccc3n2C)CC1	39%	?	?	-24	29	8
Cc1ccc(-n2nnnc2SCC(=O)c2cc(C)n(CC3CCCO3)c2C)cc1 (stereo unspecified)	1.5µM*	-14%	?	-26	-2	5
Cc1cc(C(=O)N2CCCC(N3CCN(c4cccc(C(F)(F)F)c4)CC3)C2)no1 (stereo unspecified)	1%	7%	?	3	-1	-6
COc1ccc(N(C)S(=O)(=O)c2ccc(Cl)c(C(=O)NCCc3ccc(Cl)cc3)c2)cc1	-20%	10µM*	?	-27	6	20
CCOc1ccc(/C=C/C(=O)N(C)CC(=O)Nc2cccc(F)c2)cc1OCC	-29%	?	-8%	0	nt	nt
O=C(c1nn2c(C(F)(F)F)cc(-c3ccco3)nc2c1Br)N1CCCc2ccccc21	38%	13µM*!	?	-17	1	-3
COc1ccccc1NS(=O)(=O)c1ccc(C(=O)N2CC(C)OC(C)C2)cc1 (stereo unspecified)	-26%	-3%	?	-38	nt	nt
CCOC(=O)c1[nH]c(C)c(C(=O)OCC(=O)NC(=O)NC(C)(C)C)c1C	nt	?	3%	-8	-3	-4
SMILES	Pf growth 96h	HCV inhibitor	Pf growth 48h	HCMV antiviral	CHX counter	Shiga inhibitor
Cn1nccc1C(=O)N/N=C/c1c(O)ccc2ccccc12	10µM*	0.89µM*	2.6µM*	-99*	28*	47*
CC1CCCCN1CC(O)COCc1ccc(Cl)cc1 (stereo unspecified)	1%	15%	28%	0	-1	1
NC(=S)N/N=C/c1ccccc1OCCSc1ccc(Cl)cc1	?	?	?	-69*	5	13
Cc1c(CCOC(=O)c2cc([N+](=O)[O-])cc([N+](=O)[O-])c2)sc[n+]1CCCCS(=O)(=O)[O-]	1%	7%	4%	25	4	-1
O=C(Nc1c2c(nc3ccccc13)CCCC2)c1cccc([N+](=O)[O-])c1	51%	?	28%	-64*	-3	-9
Cc1ccc(-n2nc(C)c3c(C)cc(=O)n(CC(=O)N4CCCc5ccccc54)c32)cc1	nt	nt	nt	7	nt	nt
CCOC(=O)N/N=C/C(Cl)=C/c1ccccc1	?	-20%	-43%	?	38*	54*
CCOc1ccc(C2Sc3ccccc3NC3=C2C(=O)OC3)cc1 (stereo unspecified)	?	?	-7%	-39	23*	27
CSCC[C@H](NC(=O)Nc1ccc(OC(F)(F)F)cc1)C(=O)O	0%	8%	93%	0	-2	-10
CC(=O)c1ccc(Nc2c3c(c(C#N)c4nc5ccccc5n24)CCC3)cc1	216%	2%	3.3µM*	nt	-3	-4
Cc1ccc(CNC(=O)c2ccc(N3CCC4(CC3)CC(c3ccccc3)=NO4)c(NC(=O)c3ccccc3)c2)cc1	?	4%	4.7µM*	1	nt	nt
O=C(O)c1ccccc1C(=O)c1ccc(Cl)cc1	24%	39%	30%	51	-1	-4
COc1ccc(C(=O)N=c2sc3ccccc3n2C)cc1OC	17%	-29%	32%	32	20	32
CCCCC(CC(O)COCCC)C(=O)NN (stereo unspecified)	?	14%	18%	-20	-3	-5
CCn1cc(C(=O)N2CCN(c3cccc(Cl)c3)CC2)c(=O)c2cc(S(=O)(=O)N3CCOCC3)ccc21	nt	nt	nt	13	nt	nt
O=C(/C=C/c1ccccc1)Nc1ccc(N2CCCCC2)cc1	-5%	-1%	8%	23	26*	31
CC1(C)CC(=O)C=C(c2ccc(Oc3ccccc3)cc2)C1=O	nt	nt	nt	-16	nt	nt
CCOCCCNC(=O)CN1C(=O)c2ccccc2Sc2ncccc21	-22%	13%	6%	10	-12	-7
CCOC(=O)C1(Cc2cccc(OC)c2)CCN(Cc2ccccc2)CC1	?	?	?	1	1	-9
Cc1cc(O)c2c(c1)C(=O)C13C(=C2O)C(=O)[C@H]2[C@@H](O)[C@@H]1[C@H]1[C@H](O)[C@@H]3C(=O)C3=C(O)c4c(O)cc(C)cc4C(=O)C312 (stereo partly specified)	3.3µM*	10µM*	4.1µM*	nt	nt	nt
CC(=O)c1ccc(NC(=O)c2nc(-c3ccccc3)n(-c3ccccc3Cl)n2)cc1	nt	nt	nt	-21	nt	nt
Cc1cccc(NC(=O)NNC(=O)c2cc3ccccc3cc2O)c1C	-26%	-1%	10%	-21	5	-2
COc1ccc(Cl)cc1NC(=O)CN(c1ccccc1)S(=O)(=O)N(C)C	3%	?	-24%	13	-2	-10
Cc1cccc(C(=O)Oc2ccc(/C=N/NC(=O)Cc3ccc([N+](=O)[O-])cc3)cc2)c1	13%	5%	17%	11	12	-9
S=C1NCN(CCc2ccccc2)CN1Cc1ccccc1	?	-24%	-29%	-62*	-2	-4
